# ELG1 DNA repair: inhibitors of ELG1-dependent DNA repair in HEK293T cells. HEK293T ELG1-luciferase reporter, luminescence, 16 h; DNA damage induced by 5-fluorouridine. Potency, µM (doses to about 46.1 µM), for the others: at the highest dose activity change, negative = inhibition, most hits filed as inhibitors. 330,000 compounds, 2.3% hits. AID 504467; note: potency is the fitted concentration of half-maximal effect; nearly all actives have a fitted effect of over 55% in size
#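 HEK293T cells expressing luciferase-tagged ELG1 (2,000/well) received 5-Fluorouridine plus compound or DMSO for 16 hr at 37 °C. Luciferase was read by ONE-Glo luminescence after 30 min at room temperature.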
# DT40 TDP1 no CPT: qHTS for Inhibitors of human tyrosyl-DNA phosphodiesterase 1 (TDP1): qHTS in cells in absence of CPT; DT40 Tdp1-/- hTDP1 cells, no CPT, ATP luminescence, 48 h; Potency, µM (highest dose often 46.2 µM), for the others: top-dose activity change, negative = growth inhibition, actives largely listed as inhibitors; 420,000 compounds, 15% hits; note: potency is the fitted concentration of half-maximal effect; nearly all actives have a fitted effect of over 55% in size
#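 DT40 Tdp1-/-;hTDP1 cells, no CPT (DMSO vehicle only), 400 cells/well; compounds pin-transferred; ≥48 hr, 37 °C; CellTiter-Glo 30 min RT dark, luminescence read.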
# Giardia killer: Giardia lamblia killing; 340,000 compounds, 0.15% hits; activity change, % at 7.66 µM, hits read low; Giardia lamblia trophozoite viability; in the data active = activity change below about -80%; inconclusive = between about -30% and that limit;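 note: parasites exposed to compound for two days anaerobically before the ATP read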
#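 Compounds were tested on trophozoites seeded at 100 cells/well and held 48 hrs at 37 deg C anaerobically. An ATP-based luminescent kit measured the remaining live cells.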
# DT40 TDP1 CPT: growth inhibition of DT40 Tdp1-/-;hTDP1 cells with camptothecin (screen for TDP1 inhibitors); Potency, µM (top dose mostly 46.2 µM), without a hit: at the top dose activity change, negative = growth inhibition, most hits filed as inhibitors; 420,000 compounds, 12% hits; chicken DT40 Tdp1-/-;hTDP1 cells + 20 nM CPT, ATP luminescence, 48 h; note: potency is the fitted concentration of half-maximal effect; nearly all actives have a fitted effect of over 55% in size
#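 Chicken DT40 Tdp1-/- cells complemented with human TDP1, 400 cells/well, exposed to compounds plus 20 nM camptothecin for at least 48 h at 37 C; viability read as ATP content by CellTiter-Glo luminescence.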
# TDP1 block: blocks human tyrosyl-DNA phosphodiesterase 1. recombinant TDP1, AlphaScreen DNA substrate cleavage. Potency, µM (doses to about 130 µM), without a hit: at the top dose activity change, negative = inhibition, actives largely listed as inhibitors. 350,000 compounds, 0.28% hits; note: potency is the fitted concentration of half-maximal effect; nearly all actives have a fitted effect of over 40% in size
# Target sequence (Q9NUW8 whole entry, looked up): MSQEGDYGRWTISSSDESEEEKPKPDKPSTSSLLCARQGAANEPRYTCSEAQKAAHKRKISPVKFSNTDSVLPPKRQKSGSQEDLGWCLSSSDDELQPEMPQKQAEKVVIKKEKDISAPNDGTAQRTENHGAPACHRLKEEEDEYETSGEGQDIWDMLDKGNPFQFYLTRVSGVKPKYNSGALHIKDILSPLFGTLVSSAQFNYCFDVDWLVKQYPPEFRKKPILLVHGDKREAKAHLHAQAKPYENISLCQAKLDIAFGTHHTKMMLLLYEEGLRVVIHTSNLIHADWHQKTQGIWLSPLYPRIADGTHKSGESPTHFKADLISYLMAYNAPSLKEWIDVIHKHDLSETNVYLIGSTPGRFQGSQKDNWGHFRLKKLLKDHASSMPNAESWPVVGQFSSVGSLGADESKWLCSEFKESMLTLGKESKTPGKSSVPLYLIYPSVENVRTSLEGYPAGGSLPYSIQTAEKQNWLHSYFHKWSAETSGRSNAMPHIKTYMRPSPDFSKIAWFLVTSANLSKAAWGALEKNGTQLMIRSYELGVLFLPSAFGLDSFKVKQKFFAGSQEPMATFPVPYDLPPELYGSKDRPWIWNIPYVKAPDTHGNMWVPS
#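 Tdp1 1 nM final; 15 min RT w/ cpd; substrate 15 nM, 5 min; beads 10 ug/ml, 10 min; AlphaScreen read. Neg ctrl: no enzyme.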
# IL1B secr inh: inhibitors of inflammasome signaling (IL-1 beta secretion); THP-1 LPS/ATP IL-1B secretion, AlphaLISA, 16 h; hits give low values; activity change, % at 57.5 µM; 360,000 compounds, 4.7% hits; AID 743279; in the data active = activity change below about -50%; inconclusive = mostly about -30% to -49%
#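 THP-1 cells pretreated 1 hr with compounds (up to 57.5 uM final), then stimulated with LPS (250 ng/mL final) plus ATP (1.25 mM final); secreted IL-1B measured by AlphaLISA after 16 hr, decreased signal indicating inhibition.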
# * marks the source's active call; other numbers are inactive results; ? = inconclusive; · = no result given; [ ] = another dose, or the depositor's remark. The list is not random: actives were taken first. Their share in the collection is about 19%. Unless noted, calls come from the whole dose curve; as a rule, active = well fitted curve in the direction sought with a large enough effect; inconclusive = small, poorly fitted or top-dose-only effect, or another doubt; inactive = no such curve, though single readings can be large; an effect the other way counts as inactive or inconclusive. % is set by controls: 0 for no effect and ±100 for the full control effect.
SMILES,ELG1 DNA repair,DT40 TDP1 no CPT,Giardia killer,DT40 TDP1 CPT,TDP1 block,IL1B secr inh
C=Cc1ccc(Cn2nc(-c3ccc(C)c(S(=O)(=O)N(CC)CC)c3)ccc2=O)cc1,·,?,·,16.4µM*,-0.5%,·
COc1cccc(NC(=O)CN(C)C(=O)c2cc(-c3ccco3)nc3ccccc23)c1,?,18.4µM*,-1.8,?,-13.1%[0.505 µM],-5.7
CCOC(=O)c1[nH]c2c(c1Cc1ccccc1)C(=O)CC(c1ccc(OC)cc1)C2 (stereo unspecified),·,20.6µM*,·,20.6µM*,2.5%,·
Cc1cc2oc(C(=O)Nc3nc(-c4ccccc4)ns3)c(C)c2cc1Cl,·,-91.4%,·,?,2.3%,·
CCN(CC)CCn1c(=N)n(CC(O)COc2ccccc2)c2ccccc21 (stereo unspecified),?,18.4µM*,1.9,?,7.5%,-29.1
Cc1ccc(CCNc2ncnc3onc(-c4ccc(F)cc4)c23)cc1,·,2.2%,·,-1.1%,4.2%,·
COc1ccc(S(=O)(=O)NCCc2csc(-c3ccc(F)cc3)n2)cc1,·,14.6µM*,·,11.6µM*,-3.0%,·
CC1Cc2ccccc2N1C(=O)CN1CCN(S(=O)(=O)c2cccs2)CC1 (stereo unspecified),-5.9%,14.6µM*,8.2,?,3.2%,0.0
Cc1ccsc1/C=N/NC(=O)Cc1cccn1C,9.1%,-7.8%,-2.5,-2.5%,7.9%,-8.6
Cc1c(/C=N\NC(=O)C2COc3ccccc3O2)c2ccccc2n1C (stereo unspecified),1.0%,0.92µM*,-9.7,0.731µM*,10.5%,2.8
CCOC(=O)c1cnc(N2CCN(c3ccccc3)CC2)[nH]c1=O,0.4%,-11.1%,4.9,7.3%,·,8.3
COC(=O)[C@@]12CCCCN1[C@H](c1ccc(-c3ccc(C(C)=O)cc3)cc1)[C@H]1C(=O)N(C)C(=O)[C@H]12,?,14.6µM*,-21.4,11.6µM*,-5.9%,-8.4
C=CC[C@@H](CC(=O)NCCO)C(=O)N[C@@H](C)COC(=O)[C@@H](CC=C)Cc1ccc(F)cc1,10.2%,-1.9%,24.5,3.0%,1.0%,42.1
COCCCNc1nc2nonc2nc1NCCSC,23.1µM*,1.4%,-24.6,8.3%,·,0.0
O=C(/C=C/c1ccc(Cl)cc1Cl)Nc1cccc(S(=O)(=O)NC2=NCCCCC2)c1,?,?,-12.9,-4.5%,3.5%,-68.7*
Cn1c(SCC(=O)Nc2ccccc2-c2ccccc2)nnc1-c1ccco1,-6.8%,-9.4%,-14.6,?,9.1%,-0.1
Cc1ccc(NC(=O)c2oc3ccccc3c2NC(=O)c2ccccc2C)cc1,·,?,·,?,3.8%,·
O=C(Nc1cccnc1)c1ccc(C(=O)Nc2cccnc2)cc1,-0.1%,?,-4.3,-10.9%,2.8%,0.0
CCOc1ccc(NC(=O)c2cc(S(=O)(=O)NC3CCCCCC3)ccc2F)cc1,·,?,·,?,7.8%,·
COc1cc(F)ccc1-c1cc(C(=O)NCc2ccc(C(F)(F)F)cc2)[nH]n1,·,?,·,?,·,-25.7
CC(CC(=O)Nc1nccs1)c1ccccc1 (stereo unspecified),?,?,-14.8,3.1%,·,-14.3
COc1ccc(NC(=O)c2cc(C3CC3)nc3c2cnn3C(C)C)cc1OC,?,?,42.0,?,1.4%,-6.4
CCOC(=O)c1c(NC(C)=O)sc2c1CCCNC2=O,-18.6%,-11.8%,9.9,-21.6%,8.8%,-8.1
OC(c1cccc(CN2CCCCC2)c1)c1ncc(-c2ccccc2Cl)[nH]1 (stereo unspecified),·,-28.3%,·,?,·,-24.5
CCOc1ccc2ccccc2c1CNCCCN1CCOCC1,·,?,·,-3.6%,·,-24.6
SMILES,ELG1 DNA repair,DT40 TDP1 no CPT,Giardia killer,DT40 TDP1 CPT,TDP1 block,IL1B secr inh
CCOc1ccc(C(=O)Nc2cc(-c3nc4cc(OC)ccc4o3)ccc2C)cc1[N+](=O)[O-],·,·,·,·,4.5%,·
CCN(CC)c1ccc(/C=C2/C(=O)c3ccc(C(=O)O)cc3C2=O)cc1,?,8.0%,-27.2,16.8%,-8.2%,32.5
COc1ccccc1C1CN(Cc2cccc(O)c2)Cc2ccccc2O1 (stereo unspecified),·,16.4µM*,·,-3.2%[9.04 µM],·,·
O=C(Nc1ccc(NC(=S)NC(=O)c2ccccc2Cl)cc1)c1cccc(Cl)c1,·,16.4µM*,-20.2,18.4µM*,·,-19.9
C[C@H](O)[C@@H](C(=O)N1CCN(C(=O)OC(C)(C)C)CC1)n1cc(CCCCNC(=O)OC(C)(C)C)nn1,-6.1%,?,12.3,-23.4%,2.6%,0.5
C=CC(=O)Nc1cccc(Oc2ncnc3[nH]cc(-c4cnc5ccccc5c4)c23)c1,7.3µM*,?,-3.4,?,0.9%,-17.2
COc1ccccc1NS(=O)(=O)c1cc(NC(=O)c2cccs2)ccc1N1CCCC1,17.9%,9.2µM*,10.5,5.8µM*,0.0%,0.0
CCOc1ccc(C(=O)c2ccc(OC)c(O)c2O)cc1,·,?,·,20.6µM*,10.2%[56.1 µM],·
CCCCCCOC(=O)C(C#N)c1nc2ccccc2nc1N1CCOCC1 (stereo unspecified),?,18.4µM*,6.2,?,3.1%,-12.7
Oc1cccc(C(Nc2nccs2)c2ccc3cccnc3c2O)c1 (stereo unspecified),?,4.61µM*,5.3,3.66µM*,9.2%,-106.9*
Cc1cc(-c2ccc(S(=O)(=O)NCc3ccc(Cl)cc3)cc2)on1,·,?,·,?,·,5.3
C/C(N)=C(/C#N)C(=O)CSc1nn(-c2ccc(Cl)cc2)c(=S)s1,?,?,0.4,?,-7.7%,30.4
CNC(=O)CSc1ncnc2c1cnn2-c1ccccc1,?,9.4%,11.4,20.2%,4.6%,-22.0
O=C(COC(=O)CN1C(=O)C2CCCCC2C1=O)Nc1c(Cl)cccc1Cl (stereo unspecified),-3.9%,-1.0%,-7.2,?,0.4%,14.8
COc1ccc(NC(=O)c2ccc(NC3=NC4CS(=O)(=O)CC4S3)cc2)cc1 (stereo unspecified),10.8%,-14.5%,24.6,-1.3%,·,6.3
COc1ccccc1NC(=O)COc1cccc2c1CCNC2=O,22.4%,6.51µM*,31.4,10.3µM*,0.7%,-1.6
CC(C)(C)c1ccc(-n2ncc3c2CCCC3NC(=O)CCCn2cncn2)cc1 (stereo unspecified),-13.8%,?,27.1,13µM*,·,-11.6

# Screening data (PubChem BioAssay)
